Bioassay records: PubChem, National Center for Advancing Translational Sciences (NCATS)
HT1080NT lethal – kills 2HG-producing HT-1080-NT fibrosarcoma cells; HT-1080-NT fibrosarcoma viability, CellTiter-Glo ATP luminescence, 48 h; Potency, µM (series often up to 46.1 µM), for inactives: at the highest dose activity, negative = less viability, hits mostly cytotoxic; 360,000 tested, 1.6% active;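 also: NT is the 2HG producing partner of a matched IDH1 knockdown line; potency is read from the fitted curve at half-maximal effect; 0% = DMSO-treated cells and -100% = media-only wells without cells; nearly all actives have a fitted effect of over 55% in size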
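Compounds were tested in concentration-response format on HT-1080-NT cells for 48 hours at 37 degrees C. Cell viability came from CellTiter-Glo luminescence; curves were classified by r2, response magnitude and activity.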
TDP1 cell noCPT – qHTS for Inhibitors of human tyrosyl-DNA phosphodiesterase 1 (TDP1): qHTS in cells in absence of CPT; 420,000 tested, 15% active; Potency, µM (titrated, usually from 46.2 µM), inactives show top-dose activity change, negative = growth inhibition, most hits filed as inhibitors; AID 686978, 2013; DT40 Tdp1-/- hTDP1 cells, no CPT, ATP luminescence, 48 h; also: potency is read from the fitted curve at half-maximal effect; nearly all actives have a fitted effect of over 55% in size
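Growth of hTDP1-complemented DT40 Tdp1-knockout cells is measured by ATP luminescence after at least 48 hr compound exposure at 37 °C, with DMSO substituting for the 20 nM CPT used in the parallel screen.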
IL-1B inflam inh – inhibitors of inflammasome signaling (IL-1 beta secretion); activity change, % at 57.5 µM; 360,000 tested, 4.7% active; THP-1 LPS/ATP IL-1B secretion, AlphaLISA, 16 h; hits give low values; AID 743279; in the data active = activity change below about -50%; inconclusive = mostly about -30% to -49%
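Secreted IL-1B measured by AlphaLISA bead assay after 16 h compound exposure of THP-1 cells; compounds (final up to 57.5 uM) added 1 h before LPS (250 ng/mL) and ATP (1.25 mM) stimulation; lower signal means less secretion.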
TDP1 cell CPT – DT40-hTDP1 cell growth loss with CPT | chicken DT40 Tdp1-/-;hTDP1 cells + 20 nM CPT, ATP luminescence, 48 h | 420,000 tested, 12% active | Potency, µM (series often up to 46.2 µM), without a hit: at the top dose activity change, negative = growth inhibition, most hits filed as inhibitors; also: potency is read from the fitted curve at half-maximal effect; nearly all actives have a fitted effect of over 55% in size
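Cell growth measured by CellTiter-Glo luminescence after a minimum 48 h, 37 C compound exposure with 20 nM CPT in Tdp1-knockout DT40 cells stably expressing hTDP1, seeded 400/well; qHTS titration format.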
HT1080 IDH1KD tx – HT-1080 IDH1 knockdown cell toxicity (counter line); Potency, µM (doses to about 46.1 µM), for inactives: at the top dose activity, negative = toxicity, actives largely listed as cytotoxic; HT-1080 IDH1 knockdown viability, ATP luminescence, 48 h; AID 686971; 360,000 tested, 2% active;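 also: potency is read from the fitted curve at half-maximal effect; 0% = DMSO wells and -100% = cell-free medium wells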
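After a 2 h attachment period, IDH1KD HT-1080 cells took pin-transferred compound for 48 h at 37 °C; ATP-based luminescence after 10 min room-temperature reagent incubation reported viability.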
* hit, by the source's call; i = inactive; ? = inconclusive; nt = no result given; [ ] = remark or other dose. A selection: hits, their analogues and other compounds. The true share with any hit is near 19%. Unless noted, calls follow the shape of the dose curve; as a rule, active = well fitted curve in the direction sought with a large enough effect; inconclusive = small, poorly fitted or top-dose-only effect, or another doubt; inactive = no such curve, though single readings can be large; an effect the other way counts as inactive or inconclusive. Unless noted, % is scaled to controls: 0 for no effect and ±100 for the full control effect.

SMILES	HT1080NT lethal	TDP1 cell noCPT	IL-1B inflam inh	TDP1 cell CPT	HT1080 IDH1KD tx
C/C=C/c1c(F)c(F)c(Oc2ccc(C(=O)O)cc2)c(F)c1F	16µM*	2%	16	-4%	3%
Cc1ccc(S(=O)(=O)NCC(=O)NCC2CCCCC2)cc1C	12%	-4%	-8	-3%	6%
Cc1ccccc1N1CC(C(=O)Nc2ccncc2)CC1=O (stereo unspecified)	6%	3%	12	14%	6%
O=C(CSc1nnc(NC(=O)C2CC2)s1)NCc1ccco1	7%	-30%	-5	-17%	16%
COc1ccc(OCc2cc(=O)c3ccc4c(c3o2)C=CC(C)(C)O4)cc1OC	7%	?	-12	16µM*	-2%
Oc1ccc2ccccc2c1-c1sc(Nc2ccccc2)n[n+]1-c1ccc(F)cc1	0%	16µM*	8	?	-14%
CCSC(=S)c1c(C)[nH]n(-c2ccccc2)c1=O	?	13µM*	-22	15µM*	?
O=C(NCC1COCCO1)c1cc(COc2c(F)cccc2F)on1 (stereo unspecified)	-2%	7%	0	-2%	-2%
CCCCNc1c(-c2cccc(-c3cc(C(C)=O)cs3)c2)nc2ccc(C)cn12	21µM*	13µM*	-103*	16µM*	?
CC(=O)Nc1ccc(C2CC(c3ccc(Cl)cc3)=NN2c2ccccc2)cc1 (stereo unspecified)	?	?	-19	-29%	-29%
COC(=O)Cn1c(N)[n+](Cc2ccccc2)c2ccccc21	1%	0%	0	7%	2%
CCCNC(=O)N1C[C@H](O)COC[C@H]2O[C@@H](CC(=O)N[C@@H]3CCN(Cc4ccccc4)C3)CC[C@@H]21	16%	-2%	-20	10%	1%
CCCCCCN1C[C@H](O)[C@@H](n2cc(COC(=O)c3ccccc3)nn2)C[C@@H]1c1ccc(C)cc1	-18%	16µM*	-4	?	-15%
COc1ccc(CCNC(=O)CSCc2ccc(F)cc2)cc1OC	12%	-25%	4	-6%	10%
O=C(NCc1ccc(Cl)cc1Cl)C1CCN(S(=O)(=O)c2ccc3c(c2)OCCCO3)CC1	0%	?	-6	21µM*	-21%
CC(=O)Nc1ccc(C(=O)N2CCCCC2c2cc(C(=O)Nc3ccccc3)no2)cc1 (stereo unspecified)	12%	-16%	-1	-27%	7%
O=C(NCCc1cccnc1)c1cnn(-c2ncc3c(n2)-c2ccccc2CC3)c1C1CC1	nt	?	nt	6%[9.04 µM]	nt
CCOc1ccc(N2CC(C(=O)OC)CC2=O)cc1 (stereo unspecified)	18%	-4%	16	0%	15%
COc1cc(/C=C2\SC(=S)N(NC(=O)c3ccc(O)cc3)C2=O)ccc1O	-10%	-13%	-2	-3%	-5%
CC(C)Nc1nc(SC(C)C(=O)Nc2ccccc2)nc(N(C)C)n1 (stereo unspecified)	-16%	-27%	-87*	7%	-13%
CCOC(=O)c1ccc(NS(=O)(=O)c2cccc3nsnc23)cc1	-2%	-20%	13	-28%	2%
CCOC(=O)c1c(S(=O)(=O)N2CCc3ccccc32)c(C)n(C)c1C	-7%	?	13	23µM*	-4%
COc1ccc(CCN(C)Cc2c(O)ccc3cc(Br)ccc23)cc1OC	-15%	-23%	-94*	?	-14%
COc1ccc(NC(=O)COc2ccccc2Cc2ccccc2)cc1S(N)(=O)=O	-9%	15µM*	-6	21µM*	-25%
COc1ccccc1C(=O)NCC(c1cccnc1)N(C)C (stereo unspecified)	2%	-13%	0	-13%	0%
Cc1cccc(N2C(=O)CS(=O)(=O)C23C(=O)N(Cc2c(F)cccc2Cl)c2ccccc23)c1 (stereo unspecified)	nt	23µM*	nt	21µM*	nt
CN1CCN(C2=C(Cl)C(=O)N(C3CCCCC3)C2=O)CC1	5%	?	?	?	-10%
COc1cccc(/C=N/Nc2ccc(C(=O)O)cc2)c1O	18µM*	21µM*	8	?	21µM*
O=[N+]([O-])c1ccc(Cl)c(S(=O)(=O)NCCc2ccccn2)c1	4%	13%	-7	1%	12%
